Assay results reported in PubChem BioAssay AID1159580 (chemical genetic matrix, 2015).
Out of some 5,500 compounds screened, about 2,000 (36%) were called active. About 18% were inconclusive and are not listed. Cut-off read from the data, not from the text of the source: active = normalized growth mostly below about 0.91 (no sharp cut-off); inconclusive = no clear call, values can overlap the other calls; inactive = mostly above about 0.92. The list shows a part of the results.

Assay: chemical genetic growth profiling, strain panel (AID 1159580);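 note: tested at 20 µM; growth read once vehicle control cultures reached saturation at 30 °C; 1 = growth at the plate median or of vehicle wells; lower values mean less growth of the strain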
Settings: growth OD

Measured: normalized growth

CCOC(=O)c1c(C)cc(O)c(C=O)c1O
active: S. cerevisiae deletion strains, locus YJR075W, strain HOC1, stronger effect = lower value 0.272 | S. cerevisiae deletion strains, locus YKL009W, strain mrt4, stronger effect = lower value 0.446 | S. cerevisiae deletion strains, locus YKL068W, stronger effect = lower value 0.799 | S. cerevisiae deletion strains, locus YKL085W, strain MDH1 (second series), stronger effect = lower value 0.528 | S. cerevisiae deletion strains, locus YKL085W, strain MDH1, stronger effect = lower value 0.528 | S. cerevisiae deletion strains, locus YKL160W, strain elf1, stronger effect = lower value 0.655 | S. cerevisiae deletion strains, locus YKL190W, strain CNB1, stronger effect = lower value 0.108 | S. cerevisiae deletion strains, locus YKR001C, strain vps1, stronger effect = lower value 0.103 | S. cerevisiae deletion strains, locus YKR026C, strain gcn3, stronger effect = lower value 0.823 | S. cerevisiae deletion strains, locus YKR091W, strain srl3, stronger effect = lower value 0.851 | S. cerevisiae deletion strains, locus YLL001W, strain dnm1, stronger effect = lower value 0.568 | S. cerevisiae deletion strains, locus YLL026W, stronger effect = lower value 0.706 | S. cerevisiae deletion strains, locus YLL041C, strain sdh2, stronger effect = lower value 0.823 | S. cerevisiae deletion strains, locus YLR027C, strain aat2, stronger effect = lower value 0.593 | S. cerevisiae deletion strains, locus YLR039C, strain RIC1, stronger effect = lower value 0.0958 | S. cerevisiae deletion strains, locus YLR058C, strain SHM2, stronger effect = lower value 0.202 | S. cerevisiae deletion strains, locus YLR102C, strain apc9, stronger effect = lower value 0.221 | S. cerevisiae deletion strains, locus YLR113W, strain HOG1, stronger effect = lower value 0.157 | S. cerevisiae deletion strains, locus YLR221C, strain rsa3, stronger effect = lower value 0.499 | S. cerevisiae deletion strains, locus YLR258W, strain gsy2, stronger effect = lower value 0.681 | S. cerevisiae deletion strains, locus YLR262C, strain YPT6 (second series), stronger effect = lower value 0.153 | S. cerevisiae deletion strains, locus YLR262C, strain YPT6, stronger effect = lower value 0.113 | S. cerevisiae deletion strains, locus YLR268W, strain sec22, stronger effect = lower value 0.091 | S. cerevisiae deletion strains, locus YLR320W, strain mms22, stronger effect = lower value 0.292 | S. cerevisiae deletion strains, locus YLR330W, strain CHS5, stronger effect = lower value 0.176 | S. cerevisiae deletion strains, locus YLR342W, strain FKS1 (second series), stronger effect = lower value 0.159 | S. cerevisiae deletion strains, locus YLR342W, strain FKS1, stronger effect = lower value 0.586 | S. cerevisiae deletion strains, locus YLR357W, strain rsc2, stronger effect = lower value 0.772 | S. cerevisiae deletion strains, locus YLR370C, strain arc18, stronger effect = lower value 0.656 | S. cerevisiae deletion strains, locus YLR371W, strain rom2, stronger effect = lower value 0.158 | S. cerevisiae deletion strains, locus YLR384C, strain iki3, stronger effect = lower value 0.718 | S. cerevisiae deletion strains, locus YLR418C, strain cdc73, stronger effect = lower value 0.13 | S. cerevisiae deletion strains, locus YML016C, strain PPZ1, stronger effect = lower value 0.344 | S. cerevisiae deletion strains, locus YML032C, strain rad52, stronger effect = lower value 0.137 | S. cerevisiae deletion strains, locus YML120C, strain ndi1, stronger effect = lower value 0.652 | S. cerevisiae deletion strains, locus YML124C, strain tub3, stronger effect = lower value 0.262 | S. cerevisiae deletion strains, locus YMR058W, strain fet3, stronger effect = lower value 0.0978 | S. cerevisiae deletion strains, locus YMR078C, strain ctf18, stronger effect = lower value 0.112 | S. cerevisiae deletion strains, locus YMR125W, strain sto1, stronger effect = lower value 0.673 | S. cerevisiae deletion strains, locus YMR129W, stronger effect = lower value 0.722 | S. cerevisiae deletion strains, locus YMR205C, strain PFK2, stronger effect = lower value 0.47 | S. cerevisiae deletion strains, locus YMR223W, strain ubp8, stronger effect = lower value 0.2 | S. cerevisiae deletion strains, locus YMR231W, strain pep5, stronger effect = lower value 0.311 | S. cerevisiae deletion strains, locus YMR263W, strain SAP30, stronger effect = lower value 0.353 | S. cerevisiae deletion strains, locus YMR307W, strain GAS1, stronger effect = lower value 0.133 | S. cerevisiae deletion strains, locus YNL067W, strain RPL9B, stronger effect = lower value 0.201 | S. cerevisiae deletion strains, locus YNL071W, strain lat1, stronger effect = lower value 0.248 | S. cerevisiae deletion strains, locus YNL128W, strain TEP1, stronger effect = lower value 0.237 | S. cerevisiae deletion strains, locus YNL153C, strain GIM3, stronger effect = lower value 0.205 | S. cerevisiae deletion strains, locus YNL183C, strain NPR1, stronger effect = lower value 0.0359 | S. cerevisiae deletion strains, locus YNL209W, strain ssb2, stronger effect = lower value 0.392 | S. cerevisiae deletion strains, locus YNL233W, strain BNI4, stronger effect = lower value 0.153 | S. cerevisiae deletion strains, locus YNL248C, strain rpa49, stronger effect = lower value 0.635 | S. cerevisiae deletion strains, locus YNL250W, strain rad50, stronger effect = lower value 0.514 | S. cerevisiae deletion strains, locus YNL271C, strain bni1, stronger effect = lower value 0.347 | S. cerevisiae deletion strains, locus YNL298W, strain CLA4, stronger effect = lower value 0.382 | S. cerevisiae deletion strains, locus YNL307C, strain MCK1, stronger effect = lower value 0.0757 | S. cerevisiae deletion strains, locus YNL322C, strain KRE1 (second series), stronger effect = lower value 0.797 | S. cerevisiae deletion strains, locus YNL322C, strain KRE1, stronger effect = lower value 0.207 | S. cerevisiae deletion strains, locus YNR049C, strain mso1, stronger effect = lower value 0.796 | S. cerevisiae deletion strains, locus YNR052C, strain pop2, stronger effect = lower value 0.155 | S. cerevisiae deletion strains, locus YOL006C, strain TOP1, stronger effect = lower value 0.137 | S. cerevisiae deletion strains, locus YOL147C, strain pex11, stronger effect = lower value 0.0808 | S. cerevisiae deletion strains, locus YOR001W, strain rrp6, stronger effect = lower value 0.604 | S. cerevisiae deletion strains, locus YOR061W, strain CKA2, stronger effect = lower value 0.486 | S. cerevisiae deletion strains, locus YOR069W, strain VPS5, stronger effect = lower value 0.255 | S. cerevisiae deletion strains, locus YOR070C, strain gyp1, stronger effect = lower value 0.535 | S. cerevisiae deletion strains, locus YOR080W, strain dia2, stronger effect = lower value 0.642 | S. cerevisiae deletion strains, locus YOR083W, strain WHI5, stronger effect = lower value 0.674 | S. cerevisiae deletion strains, locus YOR106W, strain vam3, stronger effect = lower value 0.358 | S. cerevisiae deletion strains, locus YOR136W, strain idh2, stronger effect = lower value 0.267 | S. cerevisiae deletion strains, locus YOR144C, strain elg1, stronger effect = lower value 0.136 | S. cerevisiae deletion strains, locus YOR184W, strain ser1, stronger effect = lower value 0.0931 | S. cerevisiae deletion strains, locus YOR231W, strain MKK1, stronger effect = lower value 0.142 | S. cerevisiae deletion strains, locus YOR265W, strain rbl2, stronger effect = lower value 0.697 | S. cerevisiae deletion strains, locus YOR270C, strain vph1, stronger effect = lower value 0.263 | S. cerevisiae deletion strains, locus YOR290C, strain snf2, stronger effect = lower value 0.558 | S. cerevisiae deletion strains, locus YOR316C, strain cot1, stronger effect = lower value 0.213 | S. cerevisiae deletion strains, locus YPL051W, strain arl3, stronger effect = lower value 0.225 | S. cerevisiae deletion strains, locus YPL055C, strain LGE1, stronger effect = lower value 0.171 | S. cerevisiae deletion strains, locus YPL078C, strain atp4, stronger effect = lower value 0.558 | S. cerevisiae deletion strains, locus YPL106C, strain sse1, stronger effect = lower value 0.708 | S. cerevisiae deletion strains, locus YPL240C, strain hsp82, stronger effect = lower value 0.75 | S. cerevisiae deletion strains, locus YPL241C, strain CIN2, stronger effect = lower value 0.224 | S. cerevisiae deletion strains, locus YPL256C, strain CLN2, stronger effect = lower value 0.15 | S. cerevisiae deletion strains, locus YPR119W, strain clb2, stronger effect = lower value 0.164 | S. cerevisiae deletion strains, locus YPR141C, strain kar3, stronger effect = lower value 0.704 | S. cerevisiae deletion strains, locus YPR163C, strain tif3, stronger effect = lower value 0.0943 | S. cerevisiae deletion strains, locus YPR167C, strain met16, stronger effect = lower value 0.252 | S. cerevisiae deletion strains, strain wtn01, stronger effect = lower value 0.166 | S. cerevisiae strains, strain wild type, stronger effect = lower value 0.162
inactive: S. cerevisiae deletion strains, locus YOL012C, strain htz1 0.305
